# Screening results from PubChem.
# FH mod: Identification of activators of human fumarate hydratase by quantitative high-throughput screening; AID 1347055, 2019; Potency, µM (highest dose often 79.9 µM), for the others: at the highest dose activity change, negative = inhibition, usual class: inhibitors; FH coupled MDH/diaphorase resazurin fluorescence, 15 min; 54,000 compounds, 0.22% hits; note: potency is the fitted concentration of half-maximal effect; % is set by controls: 0 for no effect and ±100 for the full control effect; the screen sought activators but most active calls are inhibition curves; nearly all actives have a fitted effect of over 45% in size
# OvCa metastasis: ovarian cancer metastasis inhibition, 3D TME model | Potency, µM (highest dose often 45.8 µM), for the others: top-dose activity change, negative = inhibition, hits mostly inhibitors | 46,000 compounds, 0.1% hits | SKOV3ip1-GFP adhesion/invasion on 3D omental model, fluorescence;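 note: potency is the fitted concentration of half-maximal effect; plate controls were DMSO wells for no effect and tomatine positive control wells for full effect; nearly all actives have a fitted effect of over 65% in size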
#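 A 3D layer of primary human omental fibroblasts, mesothelial cells, fibronectin and collagen I, grown 48 hr, received SKOV3ip1-GFP cells in serum-free medium plus compounds at 0.36-46 umol/L. After 2 hr RT and 16 hr 37 C, fixed adherent GFP cells were counted; normalized to DMSO and tomatine.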
# p53null 39C kill: kills p53 null cells at the nonpermissive temperature. H1299 p53-null (neo) cells, 39C, ATPlite viability, 24 h. Potency, µM (top dose mostly 46.1 µM), for the others: top-dose activity, negative = cell killing, hits mostly cytotoxic. 55,000 compounds, 0.97% hits. AID 904;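 note: potency is the fitted concentration of half-maximal effect; 0% = DMSO only and -100% = full killing by 100 µM tamoxifen; nearly all actives have a fitted effect of over 50% in size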
#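 Luminescent ATP signal reported cell survival after H1299 lines (neo, p53 null; or p53 A138V) received up to 46 uM compound and 24 hr incubation at 39C.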
# p53null 32C tox: selectivity test: cytotoxicity in p53 null cells, permissive temperature; H1299-neo p53 null cells, ATP luminescence, 24 h, 32C; Potency, µM (titrated, usually from 46.1 µM), for the others: top-dose activity change, negative = cytotoxicity, most hits filed as cytotoxic; 55,000 compounds, 0.62% hits;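 note: potency is the fitted concentration of half-maximal effect; 0% = DMSO only and -100% = full killing by 100 µM tamoxifen; nearly all actives have a fitted effect of over 55% in size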
#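 H1299-neo (p53-null) cells, 600/well, were pre-incubated overnight at 37C, then exposed to compounds at up to 46 uM for 24 hr at 32C. Viability was measured as ATP content by luminescence, and AC50 values came from Hill fits.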
# NTMT1 inhibitor: inhibitors of human N-terminal methyltransferase NTMT1. NTMT1 MTase-Glo SAH luminescence, purified enzyme. Potency, µM (top dose mostly 114 µM), inactives show at the top dose activity change, negative = inhibition, actives largely listed as inhibitors. 59,000 compounds, 2.5% hits. AID 1645870;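 note: potency is the fitted concentration of half-maximal effect; plate controls were DMSO vehicle for no effect and no enzyme for full effect; nearly all actives have a fitted effect of over 65% in size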
# DYRK1A inh: inhibitors of human DYRK1A kinase; shares compounds with NTMT1 inhibitor; recombinant DYRK1A, Kinase-Glo ATP depletion luminescence; Potency, µM (top dose mostly 76.9 µM), for the others: top-dose activity change, negative = inhibition, hits mostly inhibitors; 100 compounds, 80% hits; AID 2705
# CLK4 inh: CLK4 kinase inhibition, SAR round 2; shares compounds with NTMT1 inhibitor; Potency, µM (highest dose often 76.9 µM), without a hit: at the highest dose activity, negative = inhibition, most hits filed as inhibitors; 90 compounds, 90% hits; AID 493204; recombinant Clk4, Kinase-Glo ATP luminescence, 4.5 h
# Target sequence (Q9HAZ1 whole entry, looked up): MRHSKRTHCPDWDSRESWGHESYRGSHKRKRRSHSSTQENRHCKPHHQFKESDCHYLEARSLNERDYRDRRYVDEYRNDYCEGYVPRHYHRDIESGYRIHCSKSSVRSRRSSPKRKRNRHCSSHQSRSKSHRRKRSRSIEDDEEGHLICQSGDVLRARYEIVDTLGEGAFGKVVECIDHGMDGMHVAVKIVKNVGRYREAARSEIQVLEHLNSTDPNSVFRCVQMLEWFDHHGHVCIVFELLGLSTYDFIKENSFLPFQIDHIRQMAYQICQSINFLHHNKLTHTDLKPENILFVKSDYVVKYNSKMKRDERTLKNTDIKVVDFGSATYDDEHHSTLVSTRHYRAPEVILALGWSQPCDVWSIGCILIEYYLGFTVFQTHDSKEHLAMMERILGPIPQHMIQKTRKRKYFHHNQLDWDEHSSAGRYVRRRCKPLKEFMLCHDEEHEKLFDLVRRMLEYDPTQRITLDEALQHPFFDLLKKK
# Sfp qHTS opt: Sfp PPTase inhibition, chemistry optimization. shares compounds with NTMT1 inhibitor. purified Sfp PPTase enzyme activity, qHTS. Potency, µM (top dose mostly 114 µM), inactives show at the top dose activity change, negative = inhibition, hits mostly inhibitors. 230 compounds, 78% hits. AID 540350
# Bsub HM489 growth: B. subtilis HM489 growth inhibition; shares compounds with NTMT1 inhibitor; 220 compounds, 50% hits; Potency, µM (highest dose often 114 µM), inactives show at the highest dose activity change, negative = inhibition, usual class: inhibitors; B. subtilis HM489 (acpS-) growth, BacTiter-Glo, 5 h
# Sfp gel opt: Sfp PPTase inhibition, gel-based detection; shares compounds with NTMT1 inhibitor; purified Sfp PPTase, gel-based product detection; Potency, µM (titrated, usually from 250 µM), without a hit: top-dose activity change, negative = inhibition, usual class: inhibitors; 220 compounds, 54% hits
# Sfp inh SAR2: Sfp phosphopantetheinyl transferase inhibition, SAR round 2; purified Sfp enzyme, PPTase activity, qHTS; 230 compounds, 87% hits; Potency, µM (titrated, usually from 57.1 µM), without a hit: at the highest dose activity change, negative = inhibition, actives largely listed as inhibitors; shares compounds with NTMT1 inhibitor
# HSD17B4 inh: HSD17B4 (human) inhibition, HPGD counter-screen; 230 compounds, 10% hits; purified HSD17B4, estradiol/NAD+, NADH fluorescence; shares compounds with NTMT1 inhibitor; Potency, µM (series often up to 57.1 µM), inactives show at the top dose activity change, negative = inhibition, most hits filed as inhibitors
# ALDH1A1 inh: inhibits human ALDH1A1, off-target for HPGD inhibitors; shares compounds with NTMT1 inhibitor; recombinant ALDH1A1, NADH fluorescence, propionaldehyde/NAD+; Potency, µM (doses to about 57.1 µM), without a hit: top-dose activity change, negative = inhibition, usual class: inhibitors; 230 compounds, 93% hits; AID 743195
# NNMT inh: human NNMT inhibition, NTMT1 counter-screen; shares compounds with NTMT1 inhibitor; NNMT MTase-Glo luminescence, SAH detection; Potency, µM (top dose mostly 57.1 µM), for the others: at the top dose activity, negative = inhibition, actives largely listed as inhibitors; 120 compounds, 10% hits; AID 1645878
# Active calls of the source: *; ? = inconclusive; nt = no result shown; ! = not confirmed by another sample; [ ] = dose if it differs, or a comment. Shown is part of a subset that was picked to be rich in hits. Calls come from the whole dose curve; as a rule, active = well fitted curve in the direction sought with a large enough effect; inconclusive = small, poorly fitted or top-dose-only effect, or another doubt; inactive = no such curve, though single readings can be large; an effect the other way counts as inactive or inconclusive.
SMILES,FH mod,OvCa metastasis,p53null 39C kill,p53null 32C tox,NTMT1 inhibitor,others
CC(C)CCn1c(/C=C/c2ccccc2)nc2ccccc21,?,-2%,?,?,-4%,
CC1(N)CCN(c2cnc(-c3cccc(Cl)c3Cl)c(N)n2)CC1,nt,nt,nt,nt,0%[57.5 µM],
c1nc(NCc2ccc3c(c2)OCO3)c2cc(-c3ccoc3)ccc2n1,nt,nt,nt,nt,1%,
Cc1cccc(Nc2nc(-c3ccncc3)cs2)c1,-2%,?,nt,nt,2.5µM*,NNMT inh=8.9µM*
FC(F)(F)c1cccc(N2CCN(C(=S)Nc3cnccn3)CC2)c1,nt,nt,nt,nt,nt,Sfp qHTS opt=?;Bsub HM489 growth=-53%;Sfp gel opt=158µM*;Sfp inh SAR2=?;HSD17B4 inh=30µM*;ALDH1A1 inh=24µM*
CN(CCc1ccco1)c1ncnc2ccc(-c3ccc4c(c3)OCO4)cc12,nt,nt,nt,nt,?,CLK4 inh=0.092µM*
Cc1ccc(C)c(Nc2nn3c(=O)c4ccc(C(=O)NCCC5=CCCCC5)cc4nc3s2)c1,-4%,10%,-26%,-16%,-4%,
O=C(Cn1nc(C2CCCCC2)ccc1=O)NCCc1ccccc1,nt,nt,nt,nt,-9%,
CCCn1c(-c2ccc(F)cc2)nc2c(NCCCCN(CC)CC)nc(C)nc21,nt,nt,nt,nt,-28%,
Cc1ccsc1CN(C)c1ncnc2ccc(-c3ccc([C@@H](C)O)o3)cc12,nt,nt,nt,nt,8.9µM*!,CLK4 inh=0.16µM*
Cc1cc(C)nc(NC(=S)N2CCN(c3cc(C(F)(F)F)cc(C(F)(F)F)c3)CC2)c1,nt,nt,nt,nt,nt,Sfp qHTS opt=3.3µM*;Bsub HM489 growth=17%;Sfp gel opt=?;Sfp inh SAR2=0.51µM*;HSD17B4 inh=-2%;ALDH1A1 inh=22µM*
